Gal4-VP16 FLuc = Gal4-VP16 reporter inhibition counter-screen; Drosophila S2 Gal4-VP16 UAS-luciferase, luminescence, 20 h; Potency, µM (highest dose often 53.6 µM), hits mostly inhibitors; 310,000 tested, 3.5% active; AID 2546;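 further: Gal4-VP16 expression switched on by copper sulfate through the metallothionein promoter; nearly all actives have a fitted effect of over 50% in size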
TDP1 cell CPT = DT40-hTDP1 cell growth loss with CPT. chicken DT40 Tdp1-/-;hTDP1 cells + 20 nM CPT, ATP luminescence, 48 h. Potency, µM (highest dose often 46.2 µM), hits mostly inhibitors. 420,000 tested, 12% active. AID 686979; further: nearly all actives have a fitted effect of over 55% in size
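Cell growth measured by CellTiter-Glo luminescence after a minimum 48 h, 37 C compound exposure with 20 nM CPT in Tdp1-knockout DT40 cells stably expressing hTDP1, seeded 400/well; qHTS titration format.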
TDP1 block = inhibitors of human tyrosyl-DNA phosphodiesterase TDP1. 350,000 tested, 0.28% active. recombinant TDP1, AlphaScreen DNA substrate cleavage. Q9NUW8. AID 485290. Potency, µM (highest dose often 130 µM), usual class: inhibitors; further: nearly all actives have a fitted effect of over 40% in size
Target sequence (Q9NUW8 whole entry, looked up): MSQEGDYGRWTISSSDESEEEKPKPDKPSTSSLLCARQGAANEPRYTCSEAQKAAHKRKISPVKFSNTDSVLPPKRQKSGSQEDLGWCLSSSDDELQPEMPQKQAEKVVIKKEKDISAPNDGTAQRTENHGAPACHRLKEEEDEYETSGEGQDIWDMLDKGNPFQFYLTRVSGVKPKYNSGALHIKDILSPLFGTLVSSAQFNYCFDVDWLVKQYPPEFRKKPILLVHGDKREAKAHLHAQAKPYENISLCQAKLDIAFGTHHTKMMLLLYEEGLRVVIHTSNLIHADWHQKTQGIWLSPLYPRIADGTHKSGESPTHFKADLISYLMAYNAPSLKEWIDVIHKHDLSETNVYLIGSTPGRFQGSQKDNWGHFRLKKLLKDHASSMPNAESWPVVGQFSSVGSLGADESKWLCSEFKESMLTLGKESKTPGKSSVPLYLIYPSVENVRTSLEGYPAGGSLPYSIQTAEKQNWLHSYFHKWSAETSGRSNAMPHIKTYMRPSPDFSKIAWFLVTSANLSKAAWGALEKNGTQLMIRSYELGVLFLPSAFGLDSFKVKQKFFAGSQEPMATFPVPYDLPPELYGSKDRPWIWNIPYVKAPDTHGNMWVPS
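Steps: enzyme plus compound, 15 min RT; add biotin/phosphotyrosine-FITC oligonucleotide (15 nM final), react 5 min; add donor/acceptor beads (10 ug/ml final), 10 min; read AlphaScreen. Tdp1 at 1 nM final.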
DT40 TDP1 no CPT = qHTS for Inhibitors of human tyrosyl-DNA phosphodiesterase 1 (TDP1): qHTS in cells in absence of CPT | DT40 Tdp1-/- hTDP1 cells, no CPT, ATP luminescence, 48 h | Potency, µM (series often up to 46.2 µM), actives largely listed as inhibitors | 420,000 tested, 15% active | AID 686978, 2013; further: nearly all actives have a fitted effect of over 55% in size
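No-CPT arm: Tdp1-/-;hTDP1 DT40 cells (400/well) plus compounds, incubated ≥48 hr at 37 °C. Readout CellTiter-Glo luminescence.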
RORg inh = ROR gamma (mouse) transcription inhibition. P51450. Drosophila S2 Gal4-RORgamma UAS-luciferase reporter, 20 h. Potency, µM (doses to about 53.6 µM), actives largely listed as inhibitors. 310,000 tested, 5.4% active. AID 2551; further: nearly all actives have a fitted effect of over 60% in size
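Compounds are pin-transferred onto Drosophila Schneider cells expressing a copper-inducible Gal4–ROR gamma transactivation domain fusion. After 1 hr, copper sulfate is added to 700 uM final; luciferase is read 20 hr later.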
Hits are given with their value; i = inactive; ? = inconclusive; nt = no result given; [ ] = remark or other dose. A selection: hits, their analogues and other compounds. The true share with any hit is near 19%. The call rests on the fitted dose curve; in most records, active means well fitted curve in the direction sought with a large enough effect; inconclusive means small, poorly fitted or top-dose-only effect, or another doubt; inactive means no such curve, though single readings can be large; an effect the other way counts as inactive or inconclusive.

SMILES	Gal4-VP16 FLuc	TDP1 cell CPT	TDP1 block	DT40 TDP1 no CPT	RORg inh
OCCOCCn1c(C2CCCN2c2nc(-c3ccc(F)cc3)cs2)nc2cc(C(F)(F)F)ccc21 (stereo not given)	nt	16µM	nt	?	nt
CC(=O)Nc1ccc(NC2=C(Cl)C(=O)c3ccccc3C2=O)cc1	i	?	i	?	?
Cc1ccc2cc3cc(C(=O)N4CCCCC4C)oc3nc2c1 (stereo not given)	i	?	i	?	i
COc1ccc(-c2csc(C(NC(C)=O)c3cccc(F)c3)n2)cn1 (stereo not given)	nt	15µM	nt	?	nt
COc1ccc(Cl)cc1Nc1nc2ccc(C)cc2n2cnnc12	i	23µM	nt	15µM	i
Cc1ccc(C23CC4CC(CC(C(=O)N(C)C)(C4)C2)C3)cc1	i	?	nt	21µM	i
CCC(c1nnnn1-c1ccc2c(c1)OCCO2)N1CCN(C(=O)C2CCCO2)CC1 (stereo not given)	nt	i	nt	i	nt
C/C=N/NC(=O)c1cc(Br)ccc1O	?	i	i	i	11µM
O=S(=O)(Oc1ccccc1)c1ccc(Cl)c(Cl)c1	nt	i	nt	i	nt
N#CCCN(CCC#N)S(=O)(=O)c1ccc(C(=O)Nc2nnc(C3=COCCO3)o2)cc1	i	i	i	i	i
Cc1ccc(NC(=O)CCN2C(=O)c3ccccc3Sc3ncccc32)cc1	i	16µM	i	16µM	i
Cc1cccc2c1N(Cc1ccccc1OCCC(C)C)C(=O)C2=O	nt	15µM	i	12µM	nt
CC(=O)c1ccc(NC(=O)CCn2c(=S)oc3ccccc32)cc1	i	i	nt	i	i
CCOC(=O)C1(CCOc2ccccc2)CCN(Cc2cccc(F)c2)CC1	i	16µM	nt	5.8µM	i
O=[N+]([O-])c1ccc(CS(=O)(=O)c2ccc(Cl)cc2)cc1	i	?	nt	i	i
CCc1ccccc1NC(=O)N1CCc2c([nH]c3ccccc23)C1c1ccc(C)cc1 (stereo not given)	nt	16.4µM	i	14.6µM	nt
C[C@]12C[C@@](C)(C=C1/C=C/c1ccc(F)cc1)C(=O)C[C@H]2c1ccc(F)cc1	i	nt	i	nt	i
CC(C)NC(=O)C1CC(=O)N(C(C)c2ccccc2)C1 (stereo not given)	i	i	i	i	i
CCC(=O)N1CCc2cc(Br)cc(S(=O)(=O)N3CCCC(C(=O)Nc4ccc(OC)cc4OC)C3)c21 (stereo not given)	nt	i	i	i	nt
COc1ccccc1C1=NNC(=NCc2ccccc2)SC1	i	i	i	i	11µM
CCCn1c(SCC(=O)N2c3ccccc3Sc3ccccc32)nc2ccccc21	?	i	i	?	?
Brc1cc(Oc2cc(Br)c(Br)c(Br)c2Br)c(Br)c(Br)c1Br	i	nt	i	nt	i
COc1cc(CN2CCC(n3nccc3NC(=O)CCCc3ccccc3)CC2)ccc1F	i	?	i	?	?
O=C(c1cccs1)c1ccc(-c2cccs2)s1	12.6µM	i	i	i	i
c1ccc(Cn2nnc3c(N4CCc5ccccc54)ncnc32)cc1	i	i	i	i	i
SMILES	Gal4-VP16 FLuc	TDP1 cell CPT	TDP1 block	DT40 TDP1 no CPT	RORg inh
O=C1NC(=NCc2ccccc2)S/C1=C/c1ccc(O)cc1	i	?	i	12µM	i
O=C(COc1ccccc1)Nn1cnc2ccccc21	i	i	i	i	i
COc1ccccc1CN(C)C(=O)c1cccc(S(=O)(=O)N2CCN(Cc3ccccc3)CC2)c1	nt	?	i	?	nt
Cc1ccc(Nc2nc3ccccc3n3cnnc23)cc1Cl	i	?	nt	?	i
O=C(O)c1ccc(N=Nc2c(O)ccc3ncccc23)cc1	3.2µM	4.1µM	nt	2.9µM	1.1µM
COC(=O)c1c(C)oc2ccc(N(C(=O)c3ccncc3)S(=O)(=O)c3ccc(Br)cc3)cc12	nt	8.2µM	i	3.66µM	nt
Cn1c(=O)n(C)c2cc(NS(=O)(=O)c3ccc(C(C)(C)C)cc3)c(NCc3ccccc3)cc21	nt	21µM	i[12.3 µM]	23µM	nt
CCOc1ncccc1C(=O)OCC(=O)c1cccs1	i	i	i	i	i
CCC(CC)c1nnc(NC(=O)c2cc([N+](=O)[O-])ccc2N2CCOCC2)s1	nt	?	i	18µM	nt
COc1ccc(OC)c(C2=Nn3c(nnc3-c3cc(OC)c(OC)c(OC)c3)SC2)c1	i	21µM	i	16µM	i
Oc1c(C(c2ccco2)N2CCN(C(c3ccccc3)c3ccccc3)CC2)sc2ncnn12 (stereo not given)	i	?	i	21µM	?
